Source: PubChem (several laboratories)
CYP2C9 activ = CYP2C9 (human) activation | P11712 | recombinant CYP2C9, luciferin-H conversion, luminescence; stronger effect = higher value; factor 1 = untreated enzyme, 0 = blocked | activation factor at 5 µM | 96,000 tested, 1.4% active;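 active = activation factor of 2 or more for CYP2C9 at a 5 µM dose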
Cav3 T inh = inhibitors of human Cav3.2 T-type calcium channel | O95180 | Cav3.2-expressing cells, Fluo-4 calcium fluorescence FDSS; stronger effect = lower value | B-score at 10 µM | 100,000 tested, 4% active | AID 449739;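 active = single-dose well whose peak fluorescence ratio is a statistical outlier from its plate by either plate-standardised score or position-corrected B-score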
CYP2C19 inh = blocks human cytochrome P450 2C19. P33261. CYP2C19 Supersomes, luciferin-H EGE luminescence, 30 min. inhibition, % at 5 µM. 96,000 tested, 21% active. AID 778;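 active = CYP2C19 inhibition above a set limit at 5 µM in the primary screen, cut at about 50% in these data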
CYP2C9 inh = human CYP2C9 inhibition; P11712; CYP2C9 Supersomes, luciferin-H conversion, luminescence; inhibition, % at 5 µM; 96,000 tested, 20% active;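 active = blocking of liver enzyme CYP2C9 beyond about 50% at 5 µM, limit read from the data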
PTK2B oligo ant = blocks oligomerization of human Pyk2 in cells | z-score (the deposit names both 25 µM and 10 µM) | 99,000 tested, 0.83% active | Q293 cells, Pyk2 FERM NanoBiT luminescence; stronger effect = lower value;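 active = Z-score of -3 or lower, scaled per plate to the spread of control and sample wells; inactive = z-score above -3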;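 also: negative z-score means lost luminescence so less FERM oligomerization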
Target sequence (Q14289 whole entry, looked up): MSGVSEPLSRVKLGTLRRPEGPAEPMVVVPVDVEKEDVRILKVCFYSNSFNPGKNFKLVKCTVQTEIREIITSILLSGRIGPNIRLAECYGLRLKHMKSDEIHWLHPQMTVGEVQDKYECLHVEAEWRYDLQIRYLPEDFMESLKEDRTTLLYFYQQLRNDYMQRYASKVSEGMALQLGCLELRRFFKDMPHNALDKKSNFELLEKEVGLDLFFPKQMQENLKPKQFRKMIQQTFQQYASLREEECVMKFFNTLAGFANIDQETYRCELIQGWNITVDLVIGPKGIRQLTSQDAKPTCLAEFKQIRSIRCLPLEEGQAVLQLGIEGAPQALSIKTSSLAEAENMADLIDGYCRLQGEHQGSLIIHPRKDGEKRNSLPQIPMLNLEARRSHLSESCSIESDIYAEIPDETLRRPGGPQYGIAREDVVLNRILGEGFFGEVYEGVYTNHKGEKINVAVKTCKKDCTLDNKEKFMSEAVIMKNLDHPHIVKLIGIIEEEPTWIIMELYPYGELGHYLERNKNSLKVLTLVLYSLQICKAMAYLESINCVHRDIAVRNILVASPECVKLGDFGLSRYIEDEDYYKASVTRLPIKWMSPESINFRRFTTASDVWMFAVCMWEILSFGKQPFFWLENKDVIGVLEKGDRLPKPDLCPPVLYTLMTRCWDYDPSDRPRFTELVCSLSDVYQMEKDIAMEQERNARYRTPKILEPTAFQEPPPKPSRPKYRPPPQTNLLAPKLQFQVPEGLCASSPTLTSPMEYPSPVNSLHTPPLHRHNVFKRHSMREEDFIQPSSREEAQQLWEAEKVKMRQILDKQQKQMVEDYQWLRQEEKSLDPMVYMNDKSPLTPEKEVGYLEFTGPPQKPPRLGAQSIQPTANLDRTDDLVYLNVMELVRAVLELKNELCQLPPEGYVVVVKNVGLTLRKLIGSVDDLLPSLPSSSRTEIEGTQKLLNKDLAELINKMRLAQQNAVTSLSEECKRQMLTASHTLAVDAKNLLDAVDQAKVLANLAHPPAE
CYP2C19 act = increases human CYP2C19 enzyme activity; activation factor at 5 µM; 96,000 tested, under 10 active; recombinant CYP2C19, luciferin-H EGE luminescence; stronger effect = higher value; 0 = fully inhibited enzyme, 1 = untreated enzyme; AID 1025;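 active = activation factor of at least 2 at 5 µM in the primary screen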
Each line names hits and unclear results; the compound was inactive in the other large screens. The list is not random: actives were taken first. Their share in the collection is about 27%.

Clc1ccccc1-c1nn2c(Cn3cnc4ccccc43)nnc2s1	CYP2C19 inh 57.6 (no result: Cav3 T inh)
Cc1cc(Br)cc(C)c1OCCCCN(C)C	none
Cc1ccc2c(CN3CCC(C)CC3)cc(=O)oc2c1	CYP2C19 inh 100, CYP2C9 inh 67
CCC(C)NC(=O)CSc1ncccc1C(=O)O (stereo not drawn)	none
COCc1cc(=O)n2[nH]c(C)nc2n1	none
COCc1nnc(NC(=O)CCSc2ccccc2)s1	none
Cc1nc2sc(C(c3cccc(F)c3)N3CCOCC3)c(O)n2n1 (stereo not drawn)	none
C[C@@H]1CCC[C@]2(O[C@H](CCO)C[C@H](O)[C@H]2O)O1	none (no result: CYP2C9 activ, CYP2C19 inh, CYP2C9 inh, PTK2B oligo ant, CYP2C19 act)
O=C(Cc1ccccc1)Nc1cccc(-c2nnc(-c3ccco3)o2)c1	CYP2C19 inh 84.4, CYP2C9 inh 79.0
COC(=O)c1ccc(NC(=O)C2CCCN(S(=O)(=O)c3cnc[nH]3)C2)cc1 (stereo not drawn)	CYP2C19 inh 79, CYP2C9 inh 86 (no result: PTK2B oligo ant)
Cc1cc(C)cc(-n2c(C)cc(/C=N/NC(=O)c3cccc([N+](=O)[O-])c3C)c2C)c1	CYP2C9 inh 52.6
COc1ccc(-c2ccc(C#N)c(SCC(=O)Nc3sc4c(c3C#N)CCC4)n2)cc1OC	CYP2C9 inh 98
CCSc1nnc(NC(=O)CSc2nc(C)cc(C)n2)s1	CYP2C19 inh 60.9
COc1cccc(N(CC(=O)Nc2ccc3c(c2)OCO3)S(=O)(=O)c2ccccc2)c1	CYP2C9 inh 70.7, PTK2B oligo ant -3.07
O=c1[nH]c(=O)n(CCO)c2nnn(Cc3ccccc3)c12	none
O=C1/C(=C/c2ccc(C(=O)O)cc2)CCC/C1=C\c1ccc(C(=O)O)cc1	none (no result: CYP2C9 activ, Cav3 T inh, CYP2C19 inh, CYP2C9 inh, CYP2C19 act)
CN(C)Cc1nc2ccccc2c(=O)n1Cc1nc(-c2cc3ccccc3o2)cs1	CYP2C9 inh 70.4
COC(=O)Nc1sc(C(=O)N(C)C)c(C)c1C(=O)OC	none
CSc1ncccc1C(=O)OCn1nnc2ccccc2c1=O	none
FC(F)(F)c1cc(-c2ccco2)nc(NCCc2ccccc2)n1	none
Cn1c(C(=O)NCCN2CCOCC2)cc2sccc21	none
COC(=O)CN(c1ccc(F)cc1)S(=O)(=O)c1ccc2c(c1)OCCO2	CYP2C9 inh 54.5
Cc1c(OCC(=O)OC(C)(C)C)ccc2c3c(c(=O)oc12)CCC3	none (no result: Cav3 T inh)
Cc1ccc(S(=O)(=O)N(CC(=O)N2CCCCCC2)c2ccccc2)cc1	none
CCCCCC(=O)OC(CN1CCCCC1)CN1CCCC1=O (stereo not drawn)	none
CCOc1cccc(C(=O)Nc2ccccc2OC(F)F)c1	CYP2C19 inh 56
Cc1nnc(SCCn2c(N3CCCC(C)C3)nc3c2c(=O)n(C)c(=O)n3C)s1 (stereo not drawn)	none (no result: PTK2B oligo ant)
Cc1nnc(-c2cnn(C)c2N)n1Cc1ccc(Cl)cc1	none
O=C(CCNS(=O)(=O)c1cccc2nonc12)N1CCN(c2cccc(Cl)c2)CC1	CYP2C19 inh 68
COCCNC(=O)C(c1ccco1)N(C(=O)Cn1nnc2ccccc21)c1ccc(C)cc1C (stereo not drawn)	none
Cc1ccc(-c2nn3nnnc3c3ccccc23)cc1C	none
O=C(Nc1ccccc1)C1=C[C@@H](C2CC2)C[C@@H](OCCCCO)O1	none (no result: CYP2C9 activ, CYP2C19 inh, CYP2C9 inh, PTK2B oligo ant, CYP2C19 act)
Cc1csc(NC(=O)CCS(=O)(=O)c2ccc(Br)cc2)n1	CYP2C9 inh 85.3
COCOc1ccc(/C=C/C(=O)c2c(O)cc(OCOC)cc2OCOC)cc1	none (no result: CYP2C9 activ, CYP2C19 inh, CYP2C9 inh, PTK2B oligo ant, CYP2C19 act)
CC(C)N1C(=O)C2ON(c3ccccc3)C(c3cccs3)C2C1=O (stereo not drawn)	none
CCN(CC)C(=O)CSc1nnc(-c2ccc(F)cc2)n1N	none
C=CCC(C#Cc1ccccc1)[N+](C)(C)CC=C (stereo not drawn)	none
CC(C)(C)OC(=O)N1CC=C2C(C#N)=C(N)C(C#N)(C#N)[C@H](c3cccnc3)[C@H]2C1	none
COc1cc(/C=C2\S/C(=N/S(=O)(=O)c3ccc(C)cc3)NC2=O)c([N+](=O)[O-])cc1OC	Cav3 T inh -5.3 (no result: CYP2C9 activ, CYP2C19 inh, CYP2C9 inh, CYP2C19 act)
Cc1ccc([N+](=O)[O-])cc1NC(=O)CN1CCC(C)CC1	none (no result: Cav3 T inh)
CS(=O)(=O)Nc1ccc(S(=O)(=O)Nc2nccs2)cc1	none
CC(C)OC(=O)c1c(NS(=O)(=O)c2ccccc2)sc2c1CCCC2	Cav3 T inh -7.99 (no result: CYP2C9 activ, CYP2C19 inh, CYP2C9 inh, CYP2C19 act)
O=C(Nc1ccc(Cl)c(C(F)(F)F)c1)NC1CC2CCCC(C1)N2C1CC1 (stereo not drawn)	none (no result: CYP2C9 activ, CYP2C19 inh, CYP2C9 inh, CYP2C19 act)
CC1CCCCN1C(=O)Nc1cccc(Cl)c1 (stereo not drawn)	CYP2C19 inh 70
CC(=O)C1=C(C)Nc2ncnn2C1c1cccc(OCc2ccccc2)c1 (stereo not drawn)	none (no result: PTK2B oligo ant)
CC(C)CCNC(=O)c1onc(CSc2ccc(F)c(F)c2)c1C(=O)NCCC(C)C	none (no result: CYP2C9 activ, CYP2C19 inh, CYP2C9 inh, PTK2B oligo ant, CYP2C19 act)
CCC(C)[C@@H](C(=O)Nc1ccc2c(c1)OCO2)N1Cc2ccccc2C1=O (stereo partly drawn)	CYP2C19 inh 68.7, CYP2C9 inh 50.7 (no result: PTK2B oligo ant)
CC(C)(C)NC(=O)C1CCCN(S(=O)(=O)c2cccc3cccnc23)C1 (stereo not drawn)	CYP2C9 activ 2.7 (no result: PTK2B oligo ant)
COc1ccccc1NC(=O)CSc1nnc(Cc2ccccc2)o1	none
COCCNC(=O)C1CC(c2cccc([N+](=O)[O-])c2)=NO1 (stereo not drawn)	none (no result: PTK2B oligo ant)
COc1ccccc1C(=O)Nc1c2c(nn1-c1cccc(C)c1C)CS(=O)C2 (stereo not drawn)	none (no result: Cav3 T inh)
Cc1ccc(-c2nnn(CC(=O)N(CC(=O)NCc3ccccc3)c3cccc(C)c3C)n2)o1	CYP2C9 inh 78.5
Cc1c(C)n(C)c2ccc(C(=O)Nc3cccc4ccccc34)cc12	CYP2C9 activ 3.7
Cc1ccc(S(=O)(=O)N/N=C2/CC(c3ccccc3)Oc3ccccc32)cc1 (stereo not drawn)	CYP2C9 inh 79.5
CC(C)C(=O)Nc1ccccc1N1CCN(C(=O)c2ccccc2)CC1	CYP2C19 inh 68, CYP2C9 inh 63
N#C/C(=C(/O)COC(=O)CCc1ccc(S(=O)(=O)N2CCOCC2)cc1)c1nc2ccccc2[nH]1	none
COc1ccc(CCNC(=O)CN2C(=O)C3(OCCCO3)c3ccccc32)cc1OC	CYP2C19 inh 58.8
Cc1ccc2cc(CN(Cc3ccc(F)cc3)Cc3nnnn3C3CCCC3)c(=O)[nH]c2c1	none
O=C(COc1ccccc1)NCC(=O)Nc1ccc(S(=O)(=O)NCc2ccco2)cc1	CYP2C9 inh 56.9 (no result: Cav3 T inh)
Cn1cnnc1SC(C(=O)c1ccccc1)c1ccccc1 (stereo not drawn)	CYP2C19 inh 81.1
N#Cc1c(Cl)c(Cl)c2nnc(-c3ccc(Br)cc3)n2c1Cl	CYP2C9 inh 94 (no result: PTK2B oligo ant)
COc1ccc(Nc2nccc3c2nnn3C)cc1	none
CC(C)c1nnc(NC(=O)CC(=O)Nc2ccccc2C(=O)O)s1	none
COC(=O)CN(c1ccc2c(c1)OCCO2)S(=O)(=O)c1ccccc1	CYP2C19 inh 83.8, CYP2C9 inh 63.5 (no result: Cav3 T inh)
